The text below walks through data of PubChem BioAssay (Tox21).

Several values for one entry are separate records, joined by “and”; a condition that tells them apart may be missing. Identical values can stand only once. Inconclusive results are not listed. Some compounds were tested as several samples or in several runs, with calls that do not always agree. Activity calls are given as the source filed them. Unless noted, calls follow the shape of the dose curve; as a rule, active = well fitted curve in the direction sought with a large enough effect in the repeat runs; inconclusive = weak or mixed curves; inactive = no such curve, though single readings can be large; an effect the other way counts as inactive or inconclusive.

A short description of assay [1]: qHTS assay to identify small molecule antagonists of the estrogen receptor alpha (ER-alpha) signaling pathway - cell viability counter screen (AID 743074; calls by dose curve;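 also: HEK293 cells carrying ER-alpha-UAS-bla reporter stimulated with 17beta-estradiol; nearly all actives have a fitted effect of over 45% in size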; also: potency is read from the fitted curve at half-maximal effect). In general terms: In qHTS, concentration-response curves come from the screen itself.
Assay [2] can be described thus: qHTS assay to identify small molecule antagonists of the estrogen receptor alpha (ER-alpha) signaling pathway using the BG1 cell line - cell viability counter screen (AID 743081).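 Also: compound given together with 17beta-estradiol as the ER stimulus; nearly all actives have a fitted effect of over 45% in size.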 Also: potency is read from the fitted curve at half-maximal effect.
For another assay, the target named is Aromatase (Homo sapiens) (UniProt P11511). Description: qHTS assay to identify aromatase inhibitors (AID 743083). Also: series mostly up to about 70 µM; nearly all actives have a fitted effect of over 55% in size.
Assay [3] can be described thus: qHTS assay to identify aromatase inhibitors - cell viability counter screen (AID 743084).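 Also: cells stimulated with testosterone during compound exposure; nearly all actives have a fitted effect of over 55% in size.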 Also: potency is read from the fitted curve at half-maximal effect.
Assay [4] deals with Aryl hydrocarbon receptor (Homo sapiens) (UniProt P35869). Description: qHTS assay to identify small molecule that activate the aryl hydrocarbon receptor (AhR) signaling pathway (AID 743085). Also: nearly all actives have a fitted effect of over 15% in size. Also: potency is read from the fitted curve at half-maximal effect.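 As to activation: HG2L7.5c1 human HepG2 liver cells with stably integrated DRE-driven firefly reporter; series mostly up to about 70 µM.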 An outline of the steps: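 24 h compound exposure, 37C, HepG2-derived HG2L7.5c1 cells with DRE-responsive luciferase. Readouts: fluorescence viability, then luminescence at room temperature after 30 min.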

Assay [5] in a line: qHTS assay to identify small molecule that activate the aryl hydrocarbon receptor (AhR) signaling pathway - cell viability counter screen (AID 743086). Also: nearly all actives have a fitted effect of over 45% in size. Also: potency is read from the fitted curve at half-maximal effect. An outline of the steps:
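HepG2-AhR-luc (HG2L7.5c1) cells, 4000/well, treated 24 h at 37 C with compound; viability measured as CellTiter-Fluor fluorescence after 30 min in the same wells as the luciferase read.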

The target in assay [6] is Peroxisome proliferator-activated receptor gamma (Homo sapiens) (UniProt P37231). Description: qHTS assay to identify small molecule agonists of the peroxisome proliferator-activated receptor gamma (PPARg) signaling pathway (AID 743094; active = well fitted activation curve with a large enough effect in the signal ratio in the repeat runs, not every such curve was filed as active; the % refers to the signal ratio). Put shortly:
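Agonist activity was taken from a beta-lactamase reporter (FRET substrate, 1 h at room temperature) in HEK293H cells carrying a PPARg UAS-bla construct. Compounds in DMSO were incubated 17 h at 37C after a 5 h cell pre-incubation.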

Assay [7] is described as follows: qHTS assay to identify small molecule antagonists of the peroxisome proliferator-activated receptor gamma (PPARg) signaling pathway - cell viability counter screen (AID 743194). Also: nearly all actives have a fitted effect of over 55% in size. Also: potency is read from the fitted curve at half-maximal effect. An outline of the steps:
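Cytotoxicity counter screen in PPARg-bla HEK293H cells, same wells as reporter assay. Compounds plus 50 nM rosiglitazone (final) for 17 h at 37 C, then viability read by CellTiter-Glo luminescence.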

Assay [8] can be described thus: qHTS assay for small molecule agonists of the antioxidant response element (ARE) signaling pathway (AID 743202; active = well fitted activation curve with a large enough effect in the signal ratio in the repeat runs, not every such curve was filed as active; the % refers to the signal ratio). An outline of the steps:
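HepG2 ARE-bla reporter line, 2,000 cells/well; 5 h preincubation 37 C/5% CO2; compound (DMSO) 16 h 37 C; B/G FRET substrate 2 h RT; fluorescence intensity.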

A short description of assay [9]: qHTS assay for small molecule agonists of the antioxidant response element (ARE) signaling pathway - cell viability counter screen (AID 743203; calls by dose curve; also: nearly all actives have a fitted effect of over 55% in size; also: potency is read from the fitted curve at half-maximal effect). Put shortly: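 Viability counter screen: CellTiter-Glo luminescence, read after 30 min at room temperature, in ARE-bla HepG2 wells. Compound exposure lasted 16 h at 37C/5% CO2, following a 5 h pre-incubation of the cells after plating.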

A short description of assay [10]: qHTS assay for small molecule activators of the heat shock response signaling pathway - cell viability counter screen (AID 743209). Also: nearly all actives have a fitted effect of over 50% in size. Put shortly: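 Cytotoxicity counter screen run in the same wells as the heat-shock bla reporter assay: HeLa HSE-bla cells, 5 h compound exposure at 37 C, viability read by CellTiter-Glo luminescence.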
A short description of assay [11]: qHTS assay for small molecule activators of the heat shock response signaling pathway (AID 743210; active = well fitted activation curve with a large enough effect in the signal ratio in the repeat runs, with a control signal flat, not every such curve was filed as active; the % refers to the signal ratio;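 also: HeLa cells with beta-lactamase reporter driven by heat shock elements; series mostly up to about 63 µM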). Put shortly:
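Beta-lactamase reporter read-out: FRET substrate fluorescence after 2.5 h at RT, following 5 h compound treatment at 37 C of HeLa cells carrying HSE-driven bla reporter; quantitative HTS format.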

A short description of assay [12]: qHTS assay to identify small molecule agonists of the peroxisome proliferator-activated receptor delta (PPARd) signaling pathway - cell viability counter screen (AID 743211). Also: nearly all actives have a fitted effect of over 55% in size. Put shortly: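 Luminescent ATP viability assay (CellTiter-Glo, 30 min RT) in UAS-bla HEK293H cells carrying the PPAR delta reporter construct, 3000 cells/well, after a 17 h compound treatment at 37 C.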

Assay [13] is described as follows: qHTS assay to identify small molecule antagonists of the thyroid receptor (TR) signaling pathway (AID 743065). Also: nearly all actives have a fitted effect of over 55% in size. Also: potency is read from the fitted curve at half-maximal effect. An outline of the steps:
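GH3.TRE-Luc rat pituitary cells (two TREs driving luciferase) were dosed with compound, then stimulated with 1 nM T3 (final) for 23.5 h at 37 C. ONE-Glo luminescence was the read-out, with CellTiter-Fluor fluorescence as the cytotoxicity counter-screen.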

In assay [14] the test system is thyroid hormone receptor (rat, GH3 cells). The assay is described as follows: qHTS assay to identify small molecule agonists of the thyroid receptor (TR) signaling pathway (AID 743066; calls by dose curve).
Assay [15] concerns the target Estrogen receptor (Homo sapiens) (UniProt P03372). The assay is described as follows: qHTS assay to identify small molecule antagonists of the estrogen receptor alpha (ER-alpha) signaling pathway (AID 743069; active = well fitted curve in the direction sought with a large enough effect in the signal ratio in the repeat runs, not every such curve was filed as active; the % refers to the signal ratio). An outline of the steps: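 Beta-lactamase FRET fluorescence is read after 2 hr at room temperature with LiveBLAzer B/G substrate. Before that, ER-alpha-bla HEK293 cells sit 4 hr after plating, then receive compound plus 17beta-estradiol and incubate 18 hr at 37C.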

Assay [16] shares this target. The assay is described as follows: qHTS assay to identify small molecule agonists of the estrogen receptor alpha (ER-alpha) signaling pathway (AID 743075; calls by dose curve;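 also: HEK293 GripTite cells with ER-alpha and UAS-driven beta-lactamase reporter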).
Assay [17] shares this target. The assay is described as follows: qHTS assay to identify small molecule agonists of the estrogen receptor alpha (ER-alpha) signaling pathway using the BG1 cell line (AID 743079). Also: nearly all actives have a fitted effect of over 20% in size.
Assay [18] is described as follows: qHTS assay to identify small molecule antagonists of the estrogen receptor alpha (ER-alpha) signaling pathway using the BG1 cell line (AID 743080; calls by dose curve;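 also: BG1 cells stimulated with 17beta-estradiol alongside compound; series mostly up to about 70 µM; nearly all actives have a fitted effect of over 25% in size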). Put shortly:
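BG1-Luc-4E2 cells (endogenous full-length ER-alpha, stable 4×ERE-luciferase) were starved 5 days in phenol-red-free medium with 10% charcoal-stripped FBS, plated 24 h, then given compound plus 17beta-estradiol for 21.5 h at 37 C; ONE-Glo luminescence read after 30 min.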

Estrogen receptor (Homo sapiens), sequence (P03372 whole entry, looked up): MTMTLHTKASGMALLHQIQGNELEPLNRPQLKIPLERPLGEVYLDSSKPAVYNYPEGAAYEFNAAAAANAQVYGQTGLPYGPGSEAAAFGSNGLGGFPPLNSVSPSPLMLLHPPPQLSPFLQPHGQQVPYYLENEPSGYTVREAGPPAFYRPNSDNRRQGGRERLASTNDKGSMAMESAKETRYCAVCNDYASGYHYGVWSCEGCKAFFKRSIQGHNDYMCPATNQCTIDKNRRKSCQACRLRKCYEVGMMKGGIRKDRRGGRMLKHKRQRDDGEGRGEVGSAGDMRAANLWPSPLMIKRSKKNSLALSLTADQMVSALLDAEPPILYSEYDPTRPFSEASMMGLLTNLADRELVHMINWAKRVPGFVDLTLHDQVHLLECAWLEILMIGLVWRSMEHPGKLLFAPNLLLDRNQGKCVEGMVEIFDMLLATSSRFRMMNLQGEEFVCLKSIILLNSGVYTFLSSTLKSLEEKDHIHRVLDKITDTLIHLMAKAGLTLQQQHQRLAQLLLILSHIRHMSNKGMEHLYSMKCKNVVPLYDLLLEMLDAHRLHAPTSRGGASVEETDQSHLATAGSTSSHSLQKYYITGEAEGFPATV
Peroxisome proliferator-activated receptor gamma (Homo sapiens), sequence (P37231 whole entry, looked up): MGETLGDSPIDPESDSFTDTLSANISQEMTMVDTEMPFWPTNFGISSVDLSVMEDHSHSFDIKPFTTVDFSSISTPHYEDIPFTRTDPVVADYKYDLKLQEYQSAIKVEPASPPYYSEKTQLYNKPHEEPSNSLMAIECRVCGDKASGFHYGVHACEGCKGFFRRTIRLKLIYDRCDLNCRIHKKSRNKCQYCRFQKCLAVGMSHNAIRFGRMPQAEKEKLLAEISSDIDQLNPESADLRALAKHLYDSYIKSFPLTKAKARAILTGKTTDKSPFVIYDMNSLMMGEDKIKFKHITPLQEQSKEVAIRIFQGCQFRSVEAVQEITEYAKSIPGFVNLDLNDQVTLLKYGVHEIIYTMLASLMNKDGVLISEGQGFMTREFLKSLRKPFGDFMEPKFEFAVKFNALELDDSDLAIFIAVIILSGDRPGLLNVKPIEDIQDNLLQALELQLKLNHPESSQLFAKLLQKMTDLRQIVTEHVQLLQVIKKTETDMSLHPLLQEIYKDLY
Aromatase (Homo sapiens), sequence (P11511 whole entry, looked up): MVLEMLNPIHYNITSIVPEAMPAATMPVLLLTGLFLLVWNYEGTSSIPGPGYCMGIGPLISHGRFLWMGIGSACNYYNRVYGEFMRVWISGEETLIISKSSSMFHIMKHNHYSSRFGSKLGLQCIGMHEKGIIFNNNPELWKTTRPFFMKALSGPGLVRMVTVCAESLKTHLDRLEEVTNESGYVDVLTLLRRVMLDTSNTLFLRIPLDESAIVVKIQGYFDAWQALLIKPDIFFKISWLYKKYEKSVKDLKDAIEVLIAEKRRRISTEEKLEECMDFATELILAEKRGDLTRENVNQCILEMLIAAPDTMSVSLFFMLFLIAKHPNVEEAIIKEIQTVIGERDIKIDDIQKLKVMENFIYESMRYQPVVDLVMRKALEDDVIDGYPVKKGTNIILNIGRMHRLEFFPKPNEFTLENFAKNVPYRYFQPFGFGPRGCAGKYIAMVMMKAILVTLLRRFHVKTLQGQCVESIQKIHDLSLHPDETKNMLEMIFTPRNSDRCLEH
Aryl hydrocarbon receptor (Homo sapiens), sequence (P35869 whole entry, looked up): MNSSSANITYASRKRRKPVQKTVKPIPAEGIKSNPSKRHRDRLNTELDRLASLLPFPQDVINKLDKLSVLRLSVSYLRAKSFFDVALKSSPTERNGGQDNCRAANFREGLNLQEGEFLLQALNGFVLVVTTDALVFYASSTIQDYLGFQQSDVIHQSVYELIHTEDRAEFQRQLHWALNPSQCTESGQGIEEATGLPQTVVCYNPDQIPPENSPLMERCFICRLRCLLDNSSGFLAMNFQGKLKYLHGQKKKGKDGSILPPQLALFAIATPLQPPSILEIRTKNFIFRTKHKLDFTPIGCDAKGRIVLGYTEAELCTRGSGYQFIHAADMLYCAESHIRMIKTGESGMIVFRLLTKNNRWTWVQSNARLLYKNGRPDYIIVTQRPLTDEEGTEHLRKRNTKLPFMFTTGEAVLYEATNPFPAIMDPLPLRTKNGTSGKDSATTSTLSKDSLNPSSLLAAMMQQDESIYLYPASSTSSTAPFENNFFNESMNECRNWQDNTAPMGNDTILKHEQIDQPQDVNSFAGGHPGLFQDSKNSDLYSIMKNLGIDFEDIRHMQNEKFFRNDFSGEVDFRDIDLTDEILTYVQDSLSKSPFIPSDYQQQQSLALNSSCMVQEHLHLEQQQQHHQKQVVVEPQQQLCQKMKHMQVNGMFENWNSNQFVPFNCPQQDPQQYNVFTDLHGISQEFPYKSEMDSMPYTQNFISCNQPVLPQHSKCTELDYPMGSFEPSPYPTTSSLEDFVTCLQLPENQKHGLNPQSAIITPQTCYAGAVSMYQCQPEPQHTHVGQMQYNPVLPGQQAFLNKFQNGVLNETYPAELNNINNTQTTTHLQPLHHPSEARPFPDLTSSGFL

Regarding `CC(C)[C@@H]1CC[C@@H](C)CC1=O`, the Potency result (in assay [1]; in [2]; in the assay with Aromatase (Homo sapiens); in [3]; in [4]; in [5]) was “inactive” throughout. The Potency entry in assay [7], in assay [8], in [9], in assay [10] and in assay [12] was “inactive” in each case. In addition, the compound was classed as inactive in [6] and in [11].
For `COc1ccc(C(=O)c2ccccc2O)c(O)c1`, the Potency result (in assay [13]; in assay [14]; in [1]; in assay [2]; with Aromatase (Homo sapiens); in [3]) was “inactive” each time. Further, the Potency result in [4], in [5], in assay [7], in [8], in assay [9] and in assay [10] was “inactive” throughout. Moreover, the Potency result in [12] is “inactive”. For the same compound, the compound was called inactive in [6] and in [11].
Take `C[C@]12CC[C@@H]3c4ccc(O)cc4CC[C@H]3[C@@H]1CC[C@H]2O`: the Potency in assay [13] is 9.86 µM (active) and 24.3 µM (active). Besides, the Potency result in assay [14], in [1], in assay [2], in assay [3], in assay [4] and in assay [5] was “inactive” throughout. Further, the Potency entry in assay [7], in assay [9], in assay [10] and in assay [12] was “inactive” throughout. Moreover, the call in assay [6] and in assay [11] was inactive.
In the case of `CCCN1C=CN(C)C1`, the Potency result in assay [15], in assay [1], in [16], in [17], in assay [18] and in [2] was “inactive” throughout. The Potency result (with Aromatase (Homo sapiens); in assay [3]; in [4]; in [5]; in assay [7]; in [8]) was “inactive” throughout. For the same compound, the Potency entry in assay [9], in assay [10] and in assay [12] was “inactive” throughout.
In the case of `Nc1ccc(O)c(N)c1`, the Potency entry (in assay [14]; in [15]; in assay [1]; in assay [16]; in [18]; with Aromatase (Homo sapiens)) was “inactive” throughout. Also, the Potency result in [8] and in assay [10] was “inactive” throughout. The Potency in assay [2] is 60.7 µM (active) and 61.1 µM (active); in assay [3], 54.1 µM (active); in [4], “inactive and 1.37 µM (active)”; in assay [5], 43.3 µM (active); in assay [7], 43.6 µM (active). In addition, the outcome in assay [6] was inactive.
Turning to `OCCNCCO`, the Potency entry (in assay [15]; in [16]; in assay [17]; in assay [18]; in assay [2]; in the assay with Aromatase (Homo sapiens)) was “inactive” in each case. In addition, the Potency result in assay [3], in assay [4], in assay [5], in assay [7], in [8] and in assay [9] was “inactive” each time. Besides, the Potency result in [10] and in assay [12] was “inactive” each time. The Potency in [1] is 17.4 µM (active) and inactive. In assay [11], the compound was classed as inactive.
Regarding `O=C(CCCN1CCC(O)(c2ccc(Cl)cc2)CC1)c1ccc(F)cc1`, the Potency in assay [13] was 26.6 µM (active) and 61.1 µM (active); in assay [9] it was 54.5 µM (active) and inactive. Also, the Potency entry (in assay [1]; in assay [2]; with Aromatase (Homo sapiens); in [3]; in assay [4]; in assay [5]) was “inactive” each time. For the same compound, the Potency result in [7] and in assay [10] was “inactive” in each case.
On to `Nc1ccc2c(O)cc(S(=O)(=O)O)cc2c1`, for which the Potency is 54.5 µM (active) in assay [13] and 9.7 µM (active) in [5]. Further, the Potency result (in assay [14]; in assay [1]; in [2]; in the assay with Aromatase (Homo sapiens); in assay [3]; in assay [4]) was “inactive” in each case. In addition, the Potency entry in assay [7], in [9], in assay [10] and in assay [12] was “inactive” each time. For the same compound, in [11], the compound was called inactive.
For the compound `C=CC(=O)OCCCC`, the Potency result (in assay [13]; in [14]; in assay [2]; with Aromatase (Homo sapiens); in assay [3]; in assay [4]) was “inactive” in each case. Further, the Potency entry in [5], in assay [7], in [8], in assay [9], in [10] and in assay [12] was “inactive” throughout. Further, the call in assay [11] was inactive.
